Screening results deposited in PubChem BioAssay by National Center for Advancing Translational Sciences (NCATS).
Hits are enriched below; roughly 1.8% of the tested compounds scored in any of these assays.
TrxR1 substrate = qHTS Assay for Substrates of Mammalian Selenoprotein Thioredoxin Reductase 1 (TrxR1): qHTS; Thioredoxin reductase 1, cytoplasmic (Rattus norvegicus), O89049; purified TrxR1 substrate turnover, NADPH consumption readout; Potency, µM (highest dose often 114 µM); 390,000 compounds, 0.01% hits; AID 588456, 2011; note: nearly all actives have a fitted effect of over 50% in size
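Rat TrxR1, dispensed at 90 nM, was prereduced with 400 uM NADPH (final) for 5 min at ~22 deg C, then incubated with compound 15 min before 400 uM selenite. A first-read NADPH fluorescence drop versus no-compound background flagged substrates.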
VDR inh = Inhibitors of the vitamin D receptor (VDR): qHTS. 400,000 compounds, 0.93% hits. Potency, µM, hits mostly inhibitors. Vitamin D3 receptor (Homo sapiens), P11473. VDR-SRC2-3 peptide fluorescence polarization, 2 h
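Fluorescence polarization assay measuring small-molecule disruption of VDR binding to the coregulator peptide SRC2-3. Compounds were pin-transferred (23 nl) into the reagent mix and incubated 2 h at room temperature before reading.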
TrxR1 inh = qHTS Assay for Inhibitors of Mammalian Selenoprotein Thioredoxin Reductase 1 (TrxR1): qHTS; 390,000 compounds, 1% hits; Potency, µM (top dose mostly 114 µM), actives largely listed as inhibitors; recombinant rTrxR1, NADPH fluorescence consumption, selenite substrate; Thioredoxin reductase 1, cytoplasmic (Rattus norvegicus), O89049; AID 588453, 2011; note: nearly all actives have a fitted effect of over 65% in size
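Rat TrxR1 (90 nM in the dispensed reagent) was pre-reduced with 400 uM NADPH for 5 min at room temperature, then incubated with compound for 15 min. After 400 uM selenite was added, NADPH fluorescence (Ex 340/Em 450 nm) was followed for 8 min.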
Vif-A3G inh = qHTS for Inhibitors of Vif-A3G Interactions: qHTS; HeLa A3G-eYFP + Vif (tagged APOBEC3G with the HIV-1 protein that degrades it), YFP fluorescence, overnight; Potency, µM (doses to about 46.1 µM), hits mostly inhibitors; 410,000 compounds, 0.076% hits; AID 602310, 2012; DNA dC->dU-editing enzyme APOBEC-3G (Homo sapiens), Q9HC16; note: nearly all actives have a fitted effect of over 60% in size
Target sequence (Q9HC16 whole entry, looked up): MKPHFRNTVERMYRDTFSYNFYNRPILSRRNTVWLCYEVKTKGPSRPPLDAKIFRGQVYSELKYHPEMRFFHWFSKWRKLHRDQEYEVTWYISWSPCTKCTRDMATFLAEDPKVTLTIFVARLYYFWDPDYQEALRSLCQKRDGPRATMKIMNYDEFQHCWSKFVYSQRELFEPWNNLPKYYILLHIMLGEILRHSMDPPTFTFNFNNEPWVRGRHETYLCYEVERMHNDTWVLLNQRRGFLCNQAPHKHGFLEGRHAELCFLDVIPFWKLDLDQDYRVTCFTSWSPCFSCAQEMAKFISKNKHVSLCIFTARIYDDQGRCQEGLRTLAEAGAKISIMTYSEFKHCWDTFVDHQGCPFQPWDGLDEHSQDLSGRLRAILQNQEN
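Read-out is eYFP fluorescence (Ex 488/Em 500-530) from Vif-expressing HeLa A3G-eYFP cells; more signal means A3G escaped Vif-mediated degradation. Cells plated overnight, compound pinned in, incubated overnight at 37 deg C.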
Vif-A3F inh = qHTS for Inhibitors of Vif-A3F Interactions: qHTS; AID 602313, 2012; 390,000 compounds, 0.2% hits; HeLa A3F-eYFP + Vif (tagged APOBEC3F with the HIV-1 protein that degrades it), YFP fluorescence increase; Potency, µM (series often up to 46.1 µM); note: nearly all actives have a fitted effect of over 65% in size
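Fluorescence increase (Ex 488/Em 500-530) after overnight compound treatment at 37 deg C flags inhibition of Vif-driven A3F-eYFP loss in stable HeLa A3F-eYFP/Vif cells seeded overnight beforehand.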
Large screens that a line does not name were inactive; ! = not active in a repeat. Calls come from the whole dose curve; as a rule, active = well fitted curve in the direction sought with a large enough effect; inconclusive = small, poorly fitted or top-dose-only effect, or another doubt; inactive = no such curve, though single readings can be large; an effect the other way counts as inactive or inconclusive.

O=S(=O)(c1ccc(NC(=S)Nc2ccc3c(c2)OCO3)cc1)N1CCOCC1	TrxR1 inh 39.8µM
Cc1ncc(C[n+]2csc(CCOP(=O)(O)O)c2C)c(N)n1	none (no result: TrxR1 substrate, TrxR1 inh, Vif-A3G inh, Vif-A3F inh)
O=C(O)CCN1C(=O)/C(=C\c2cccc(OCC(=O)Nc3ccc(Cl)cc3)c2)SC1=S	VDR inh 14.1µM
O=c1[nH]cnc2c1C(c1ccccc1)c1c(nc[nH]c1=O)O2	none
Nc1c(C(=O)Nc2ccccc2)sc2nc(-c3ccco3)ccc12	TrxR1 inh 4µM
CN(Cc1ccccc1)S(=O)(=O)c1nnc(NC(=O)c2cccc(Cl)c2)s1	none
CC(C)c1cc2c(c(O)c1O)[C@@]13CCCC(C)(C)C1CC2OC3=O (some centres undefined)	VDR inh inconclusive, TrxR1 inh 16µM, Vif-A3G inh inconclusive
CN(Cc1ccco1)c1ncnc2ccc(-c3ccc4c(c3)OCO4)cc12	VDR inh 39.8µM!
O=C(CCSc1nnc2scc(-c3ccccc3)n12)NCc1ccc2c(c1)OCO2	none
COc1ccc2c(c1)CCc1c(C(=O)NCCCn3ccnc3)noc1-2	TrxR1 inh 16µM
COc1ccc(CCNC(=O)c2cc3c(s2)-c2c(C)cccc2OC3)c(OC)c1	none
CCC(Oc1ccc(F)cc1)C(=O)Nc1nc(-c2ccc(F)cc2)ns1 (centres undefined)	Vif-A3F inh inconclusive
COCC(C)NC(=O)c1noc2c1CCc1cc(OC)ccc1-2 (centres undefined)	TrxR1 inh 10µM
CS(=O)(=O)c1ccc(Sc2nc3ccccc3s2)c([N+](=O)[O-])c1	TrxR1 inh 40µM
O=C(CNC(=O)C1CCCCC1)OCC(=O)c1ccc([N+](=O)[O-])cc1	VDR inh inconclusive (no result: Vif-A3F inh)
Brc1cccc[n+]1Cc1ccc(C[n+]2ccccc2Br)cc1	none (no result: VDR inh, Vif-A3F inh)
CC[C@H](C)[C@H](NC(=O)[C@H](Cc1ccccc1)NC(=O)[C@H](CC(C)C)NC(=O)[C@H](CCSC)NC(=O)[C@H](CCC(=O)O)NC(=O)[C@H](CCC(=O)O)NC(=O)[C@H](CC(=O)O)NC(=O)[C@H](CO)NC(=O)[C@@H]1CCCN1C(=O)[C@H](CCCCN)NC(=O)[C@@H](N)[C@@H](C)O)C(=O)N[C@@H](Cc1ccc(O)cc1)C(=O)NCC(=O)N[C@@H](Cc1cnc[nH]1)C(=O)N[C@@H](Cc1ccc(O)cc1)C(=O)N[C@@H](CCCCN)C(=O)N[C@@H](CCC(N)=O)C(=O)N[C@@H](C)C(=O)N[C@H](C(=O)N[C@H](C(=O)NCC(=O)N[C@@H](CC(=O)O)C(=O)N[C@H](C(=O)N[C@@H](CC(N)=O)C(=O)N[C@H](C(=O)N[C@@H](CCC(=O)O)C(=O)N[C@@H](CCCNC(=N)N)C(=O)N1CCC[C@H]1C(=O)NCC(=O)N[C@@H](CCSC)C(=O)N[C@@H](CC(C)C)C(=O)N[C@@H](CC(=O)O)C(=O)N[C@@H](Cc1ccccc1)C(=O)N[C@H](C(=O)O)[C@@H](C)O)[C@@H](C)O)[C@@H](C)CC)C(C)C)[C@@H](C)O	none (no result: TrxR1 substrate, TrxR1 inh, Vif-A3G inh, Vif-A3F inh)
C/C(=C\C(=O)OCC(=O)NCc1ccccc1)C(=O)OCC(=O)NCc1ccccc1	none
CCOC(=O)c1c(NC(=O)/C=C/C(=O)O)sc(C)c1-c1ccc(Cl)cc1	VDR inh 39.8µM
O=[N+]([O-])c1ccccc1/C=C/c1ccnc2ccccc12	none (no result: VDR inh, Vif-A3F inh)
CC(C)(C)c1ccc(C(=O)C[n+]2ccccc2Cl)cc1	none (no result: VDR inh, Vif-A3F inh)
Cc1cc(/C=C2\C(=N)N3N=C(c4ccco4)SC3=NC2=O)c(C)n1Cc1ccccc1	none
Clc1ccc(Cn2c3c(c4ccccc42)CCc2cc4ccccc4nc2-3)cc1	TrxR1 inh inconclusive (no result: Vif-A3F inh)
CC[C@H](C)C(=O)O[C@H]1C[C@@H](C)C=C2C=C[C@H](C)[C@H](CC[C@@H]3C[C@@H](O)CC(=O)O3)[C@H]21	VDR inh 50µM!
O=S(=O)(c1ccc2nnn(O)c2c1)N1CCOCC1	TrxR1 inh 56.2µM
